Test results: ChEMBL document CHEMBL2218924, “A broad activity screen in support of a chemogenomic map for kinase signalling research and drug discovery” (Biochem J, 2013)

Key:
[1] = target: Serine/threonine-protein kinase PAK 4 (Homo sapiens) (UniProt O96013); conditions: at 1 µM
[2] = target: Serine/threonine-protein kinase PAK 4 (Homo sapiens) (UniProt O96013); conditions: at 10 µM
[3] = target: Serine/threonine-protein kinase PAK 5 (Homo sapiens) (UniProt Q9P286); conditions: at 1 µM
[4] = target: Serine/threonine-protein kinase PAK 5 (Homo sapiens) (UniProt Q9P286); conditions: at 10 µM
[5] = target: Serine/threonine-protein kinase PAK 6 (Homo sapiens) (UniProt Q9NQU5); conditions: at 1 µM
Serine/threonine-protein kinase PAK 6 (Homo sapiens), sequence (Q9NQU5 whole entry, looked up, the tested form may be a part): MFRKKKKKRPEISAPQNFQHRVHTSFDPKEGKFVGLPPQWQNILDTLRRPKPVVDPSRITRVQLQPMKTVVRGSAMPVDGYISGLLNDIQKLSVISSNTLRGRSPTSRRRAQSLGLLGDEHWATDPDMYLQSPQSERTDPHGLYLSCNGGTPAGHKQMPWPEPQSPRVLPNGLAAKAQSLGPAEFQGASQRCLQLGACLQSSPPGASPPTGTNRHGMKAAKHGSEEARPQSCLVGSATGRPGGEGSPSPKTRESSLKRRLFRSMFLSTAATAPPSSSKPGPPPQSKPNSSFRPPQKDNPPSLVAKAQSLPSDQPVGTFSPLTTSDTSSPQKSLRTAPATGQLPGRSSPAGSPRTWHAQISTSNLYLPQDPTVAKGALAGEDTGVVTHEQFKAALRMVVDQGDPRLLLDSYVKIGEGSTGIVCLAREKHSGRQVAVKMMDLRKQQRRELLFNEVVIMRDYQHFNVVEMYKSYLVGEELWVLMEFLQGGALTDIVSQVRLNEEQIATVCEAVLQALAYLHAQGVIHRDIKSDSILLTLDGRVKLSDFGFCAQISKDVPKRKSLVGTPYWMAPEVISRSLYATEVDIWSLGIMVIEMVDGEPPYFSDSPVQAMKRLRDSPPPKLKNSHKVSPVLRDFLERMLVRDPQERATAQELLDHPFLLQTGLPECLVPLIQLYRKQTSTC

[6] = target: Serine/threonine-protein kinase PAK 6 (Homo sapiens) (UniProt Q9NQU5); conditions: at 10 µM
[7] = target: PAS domain-containing serine/threonine-protein kinase (Homo sapiens) (UniProt Q96RG2); conditions: at 10 µM
PAS domain-containing serine/threonine-protein kinase (Homo sapiens), sequence (Q96RG2 whole entry, the tested form may be a part): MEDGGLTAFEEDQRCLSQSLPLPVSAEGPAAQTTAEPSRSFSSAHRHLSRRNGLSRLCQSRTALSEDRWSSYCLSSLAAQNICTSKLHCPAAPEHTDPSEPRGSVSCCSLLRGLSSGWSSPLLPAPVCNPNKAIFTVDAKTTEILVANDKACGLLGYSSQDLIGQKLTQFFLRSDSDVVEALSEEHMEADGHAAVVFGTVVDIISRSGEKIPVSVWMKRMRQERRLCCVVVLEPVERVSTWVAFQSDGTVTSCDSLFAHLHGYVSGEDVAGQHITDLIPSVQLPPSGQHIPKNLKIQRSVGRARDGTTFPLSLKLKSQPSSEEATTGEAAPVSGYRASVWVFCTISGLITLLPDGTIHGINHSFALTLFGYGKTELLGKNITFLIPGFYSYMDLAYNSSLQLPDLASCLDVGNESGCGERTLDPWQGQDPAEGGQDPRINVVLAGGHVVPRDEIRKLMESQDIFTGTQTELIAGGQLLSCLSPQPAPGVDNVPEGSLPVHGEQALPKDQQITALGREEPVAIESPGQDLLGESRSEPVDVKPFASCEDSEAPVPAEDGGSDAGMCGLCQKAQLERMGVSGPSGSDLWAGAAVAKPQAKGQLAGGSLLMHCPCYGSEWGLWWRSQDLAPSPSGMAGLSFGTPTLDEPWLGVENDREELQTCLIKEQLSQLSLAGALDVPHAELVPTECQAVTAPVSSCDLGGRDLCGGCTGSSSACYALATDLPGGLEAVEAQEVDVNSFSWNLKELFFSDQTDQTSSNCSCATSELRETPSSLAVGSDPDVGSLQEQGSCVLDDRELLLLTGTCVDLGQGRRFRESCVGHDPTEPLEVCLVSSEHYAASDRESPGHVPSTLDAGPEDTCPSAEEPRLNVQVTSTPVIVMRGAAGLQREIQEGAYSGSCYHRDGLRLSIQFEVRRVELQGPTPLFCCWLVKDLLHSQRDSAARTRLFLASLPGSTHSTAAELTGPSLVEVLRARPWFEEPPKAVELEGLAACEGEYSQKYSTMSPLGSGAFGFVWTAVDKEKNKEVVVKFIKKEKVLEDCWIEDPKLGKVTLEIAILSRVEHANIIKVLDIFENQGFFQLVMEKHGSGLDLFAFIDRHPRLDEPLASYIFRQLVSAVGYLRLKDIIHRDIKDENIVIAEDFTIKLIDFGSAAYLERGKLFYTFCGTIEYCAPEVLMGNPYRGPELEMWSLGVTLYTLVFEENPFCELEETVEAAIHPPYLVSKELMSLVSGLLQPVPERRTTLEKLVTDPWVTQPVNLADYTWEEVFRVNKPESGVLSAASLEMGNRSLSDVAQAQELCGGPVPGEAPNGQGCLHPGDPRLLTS

[8] = target: Activated CDC42 kinase 1 (Homo sapiens) (UniProt Q07912); conditions: at 1 µM
[9] = target: Activated CDC42 kinase 1 (Homo sapiens) (UniProt Q07912); conditions: at 10 µM
[10] = target: ALK tyrosine kinase receptor (Homo sapiens) (UniProt Q9UM73); conditions: at 1 µM
ALK tyrosine kinase receptor (Homo sapiens), sequence (Q9UM73 19-1620 limits assumed): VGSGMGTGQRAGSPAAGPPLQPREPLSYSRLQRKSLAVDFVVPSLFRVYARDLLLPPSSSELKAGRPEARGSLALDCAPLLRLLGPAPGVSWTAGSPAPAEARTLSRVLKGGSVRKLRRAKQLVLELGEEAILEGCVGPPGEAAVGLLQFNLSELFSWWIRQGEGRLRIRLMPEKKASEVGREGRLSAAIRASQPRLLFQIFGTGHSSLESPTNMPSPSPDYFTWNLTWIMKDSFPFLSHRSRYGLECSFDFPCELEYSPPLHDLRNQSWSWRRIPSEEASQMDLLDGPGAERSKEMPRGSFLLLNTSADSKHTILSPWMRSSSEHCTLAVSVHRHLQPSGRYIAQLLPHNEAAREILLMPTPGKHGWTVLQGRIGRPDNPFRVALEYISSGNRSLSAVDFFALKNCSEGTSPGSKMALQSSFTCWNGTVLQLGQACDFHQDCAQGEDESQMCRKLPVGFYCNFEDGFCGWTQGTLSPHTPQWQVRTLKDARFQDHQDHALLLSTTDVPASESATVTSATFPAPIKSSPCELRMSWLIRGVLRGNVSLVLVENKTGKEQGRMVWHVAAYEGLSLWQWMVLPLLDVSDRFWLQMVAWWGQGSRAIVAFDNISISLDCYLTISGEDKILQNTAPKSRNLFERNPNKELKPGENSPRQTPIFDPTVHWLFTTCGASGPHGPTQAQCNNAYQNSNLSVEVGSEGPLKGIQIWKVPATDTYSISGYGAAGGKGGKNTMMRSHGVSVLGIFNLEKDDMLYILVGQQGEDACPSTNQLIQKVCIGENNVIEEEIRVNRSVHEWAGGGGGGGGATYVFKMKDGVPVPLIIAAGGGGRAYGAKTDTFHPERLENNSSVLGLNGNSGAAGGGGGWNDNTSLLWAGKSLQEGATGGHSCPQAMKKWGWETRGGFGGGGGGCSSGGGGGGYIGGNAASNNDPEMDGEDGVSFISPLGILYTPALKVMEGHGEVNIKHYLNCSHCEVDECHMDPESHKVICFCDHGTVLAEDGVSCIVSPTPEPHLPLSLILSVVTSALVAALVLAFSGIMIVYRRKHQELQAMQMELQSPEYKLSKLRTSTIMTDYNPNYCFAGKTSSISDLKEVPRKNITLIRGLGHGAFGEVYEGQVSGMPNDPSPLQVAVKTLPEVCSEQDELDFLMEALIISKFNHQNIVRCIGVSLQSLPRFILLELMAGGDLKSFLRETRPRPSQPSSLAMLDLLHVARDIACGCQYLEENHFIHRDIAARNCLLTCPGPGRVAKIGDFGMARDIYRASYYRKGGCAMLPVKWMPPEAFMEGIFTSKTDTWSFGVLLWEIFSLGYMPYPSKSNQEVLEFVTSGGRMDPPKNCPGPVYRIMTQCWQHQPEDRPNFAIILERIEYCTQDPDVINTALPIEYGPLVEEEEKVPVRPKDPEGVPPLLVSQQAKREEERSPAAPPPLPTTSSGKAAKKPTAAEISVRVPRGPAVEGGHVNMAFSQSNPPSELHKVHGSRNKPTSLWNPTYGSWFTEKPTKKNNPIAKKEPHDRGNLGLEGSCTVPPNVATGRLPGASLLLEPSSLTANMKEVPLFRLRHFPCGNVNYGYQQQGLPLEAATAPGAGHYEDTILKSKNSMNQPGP

Serine/threonine-protein kinase PAK 4 (Homo sapiens), sequence (O96013 whole entry, looked up): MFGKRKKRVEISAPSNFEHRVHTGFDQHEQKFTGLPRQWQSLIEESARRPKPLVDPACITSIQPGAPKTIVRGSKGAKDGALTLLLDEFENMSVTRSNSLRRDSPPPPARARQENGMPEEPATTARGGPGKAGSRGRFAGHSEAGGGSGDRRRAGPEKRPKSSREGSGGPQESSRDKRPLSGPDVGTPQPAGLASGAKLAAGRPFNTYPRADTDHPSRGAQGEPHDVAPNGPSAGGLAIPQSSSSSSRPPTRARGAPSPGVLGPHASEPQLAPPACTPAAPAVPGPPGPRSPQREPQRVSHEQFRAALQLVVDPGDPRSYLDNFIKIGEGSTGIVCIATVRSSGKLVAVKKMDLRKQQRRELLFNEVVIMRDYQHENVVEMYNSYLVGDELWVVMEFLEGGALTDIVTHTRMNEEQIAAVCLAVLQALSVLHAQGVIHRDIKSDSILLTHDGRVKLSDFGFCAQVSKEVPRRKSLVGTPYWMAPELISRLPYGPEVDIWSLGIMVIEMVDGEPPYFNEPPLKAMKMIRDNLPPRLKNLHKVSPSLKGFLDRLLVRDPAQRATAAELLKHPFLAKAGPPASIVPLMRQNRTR
Serine/threonine-protein kinase PAK 5 (Homo sapiens), sequence (Q9P286 whole entry, looked up): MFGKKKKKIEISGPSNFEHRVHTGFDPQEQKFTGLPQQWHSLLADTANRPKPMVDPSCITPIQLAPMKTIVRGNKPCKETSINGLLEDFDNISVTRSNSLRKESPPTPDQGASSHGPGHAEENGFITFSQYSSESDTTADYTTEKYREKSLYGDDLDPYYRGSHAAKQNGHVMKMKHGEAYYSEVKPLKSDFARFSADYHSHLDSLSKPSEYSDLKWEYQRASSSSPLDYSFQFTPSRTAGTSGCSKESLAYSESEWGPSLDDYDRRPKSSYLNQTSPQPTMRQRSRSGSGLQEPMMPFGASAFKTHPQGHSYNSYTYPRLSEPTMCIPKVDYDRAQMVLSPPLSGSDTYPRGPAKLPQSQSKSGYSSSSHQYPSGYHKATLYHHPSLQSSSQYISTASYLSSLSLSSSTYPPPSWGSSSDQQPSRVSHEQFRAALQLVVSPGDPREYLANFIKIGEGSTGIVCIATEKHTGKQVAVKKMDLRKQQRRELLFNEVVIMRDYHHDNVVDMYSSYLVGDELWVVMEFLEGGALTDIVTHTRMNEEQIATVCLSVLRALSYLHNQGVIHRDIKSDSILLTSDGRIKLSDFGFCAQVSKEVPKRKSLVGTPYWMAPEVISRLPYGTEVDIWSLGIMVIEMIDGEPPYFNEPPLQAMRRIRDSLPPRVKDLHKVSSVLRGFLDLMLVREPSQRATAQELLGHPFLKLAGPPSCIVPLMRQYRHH

| SMILES | residual activity [1] [%] | residual activity [2] [%] | residual activity [3] [%] | residual activity [4] [%] | residual activity [5] [%] | residual activity [6] [%] | residual activity [7] [%] | residual activity [8] [%] | residual activity [9] [%] | residual activity [10] [%] |
| --- | --- | --- | --- | --- | --- | --- | --- | --- | --- | --- |
| C[C@@H](N)[C@H]1CC[C@H](C(=O)Nc2ccncc2)CC1 | 92 | 77 | 104 | 106 | 117 | 109 | 85 | 97 | 95 | 116 |
| O=C1c2ccccc2-[n+]2ccc3c([nH]c4ccccc43)c21 | 90 | 92 | 82 | 90 | 102 | 84 | 119 | 77 | 55 | 85 |
| c1ccc(-c2n[nH]c3c2oc2ccccc23)cc1 | 95 | 83 | 83 | 86 |  |  | 77 | 65 | 51 | 84 |
| COc1ccc(C(=O)Nc2sc3c(c2C(N)=O)CCCC3)cc1OC | 92 | 86 | 104 | 116 | 95 | 93 | 90 | 77 | 54 | 56 |
| CCN(CC)C(=O)c1ccc(Nc2nc(OCC3CCCCC3)c3nc[nH]c3n2)cc1 | 18 | 2 | 43 | 3 | 58 | 23 |  | 5 | 1 | 65 |
| O=C1NC(=O)c2cc(Nc3ccc(F)cc3)c(Nc3ccc(F)cc3)cc21 | 89 | 74 | 98 | 66 | 100 | 64 | 51 | 79 | 34 | 84 |
| CCOc1cc2ncnc(Nc3cccc(Br)c3)c2cc1OCC | 100 | 79 | 111 | 82 | 100 | 96 | 56 | 28 | 5 | 75 |
| CC[n+]1c(/C=C/N(C)c2ccccc2)n(-c2ccccc2)c2ccc(-c3nc4ccccc4s3)cc21 | 103 | 100 | 104 | 119 | 102 | 96 | 43 | 110 | 77 | 88 |
| COc1cc2ncc(-c3ccccc3)nc2cc1OC |  | 93 |  |  | 92 | 74 | 93 | 96 | 56 |  |
| N#CCCc1ccc2c(c1)-c1[nH]c3ccc([N+](=O)[O-])cc3c1CC(=O)N2 | 13 | 4 | 16 | 7 | 55 | 16 | 52 | 32 | 13 | 73 |
| CN(C)c1ccc(/C=C2\C(=O)Nc3ccccc32)cc1 | 100 | 83 | 95 | 77 | 83 | 77 | 23 | 89 | 62 | 80 |
| O=C(Nc1cccc(Nc2cc(Nc3cccc(C(F)(F)F)c3)ncn2)c1)C1CC1 | 94 | 79 | 100 | 98 | 104 | 90 | 64 | 79 | 26 | 88 |
| Nc1n[nH]c2nnc(-c3c(-c4ccccc4)nn4ccccc34)cc12 | 94 | 90 | 112 | 90 | 93 | 99 | 114 | 61 | 29 | 77 |
| COc1ccc(OC)c2c(=S)c3ccccc3[nH]c12 | 95 | 90 | 115 | 101 | 95 | 80 | 102 | 83 | 57 | 79 |
| CO[C@H]1C[C@@H]2CC[C@@H](C)[C@@](O)(O2)C(=O)C(=O)N2CCCC[C@H]2C(=O)O[C@H]([C@H](C)C[C@@H]2CC[C@@H](O)[C@H](OC)C2)CC(=O)[C@H](C)/C=C(\C)[C@@H](O)[C@@H](OC)C(=O)[C@H](C)C[C@H](C)/C=C/C=C/C=C/1C | 89 | 88 | 97 | 109 | 106 | 136 |  | 82 | 63 | 82 |
| COc1cc2ncnc(Nc3ccc(Oc4ccccc4)cc3)c2cc1OC | 94 | 80 | 108 | 136 | 98 | 124 | 131 | 28 | 9 | 54 |
| Cn1nc2c3c(cccc31)C(=O)c1ccccc1-2 | 97 | 87 | 86 |  | 108 |  | 95 | 61 | 31 | 72 |
| O=C(O)c1ccc2c3c1cccc3c(=O)n1c3ccccc3nc21 | 100 | 98 | 100 | 96 | 91 | 85 | 98 | 94 | 75 | 70 |
